Source: the supplement of paper PMC10849652
The full data set covers some 7,900 targets. This sample favours those with a hit. About 0.6% of all pairs of compound and target were hits.

Key:
Assay in all cases: log2 fold change, soluble protein after heating vs DMSO (PISA); higher = thermal stabilisation; K562 cells, 10 uM, 30 min; active = over 0.2 and 3.5 SD of the protein, either way, in both replicates (recomputed)
[1] = compound: C1=CC=C(C=C1)[C@H](COC2=CC3=C(C=C2)NC(=O)N3)NC(=O)C4=CC=CN(C4=O)CC5=CC(=C(C=C5)F)F
In short: (§1)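 Soluble protein was quantified by TMTpro 16plex LC-MS/MS after channel sums were equalised. It was obtained as the supernatant after 21,000xg for 90 min from pooled aliquots of K562 cells (2×10^6 cells/mL, 10 μM compound, 30 min) heated for 3 min across 48°C-58°C and extracted in PBS with 0.5% NP-40 at 4°C. Thermal stability values are relative to control samples and come from duplicates. They are given as log2 fold changes.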

[2] = compound: CC1=C(SC2=C1C(=N[C@H](C3=NN=C(N32)C)CC(=O)N)C4=CC=C(C=C4)Cl)C
In short: as §1

[3] = compound: CC1=C2C(=CC=C1)N=C(N(C2=O)C3=CC=CC=C3C)CN4C=NC5=C(N=CN=C54)N
In short: as §1

[4] = compound: Cc1sc2c(c1C)C(c1ccc(Cl)cc1)=N[C@@H](CC(=O)OC(C)(C)C)c1nnc(C)n1-2
In short: as §1

[5] = compound: c1ccc([C@@H]2C[C@H]2NC2CCNCC2)cc1
In short: as §1

Measured: log2 fold change

NUP85 (UniProt Q9BW27)
inactive: [1] -0.009 | [2] -0.018 | [3] 0.042 | [4] -0.004 | [5] 0.019

NEDD4 isoform 4 (UniProt P46934)
Chain of UniProt P46934 (P46934 whole entry, looked up): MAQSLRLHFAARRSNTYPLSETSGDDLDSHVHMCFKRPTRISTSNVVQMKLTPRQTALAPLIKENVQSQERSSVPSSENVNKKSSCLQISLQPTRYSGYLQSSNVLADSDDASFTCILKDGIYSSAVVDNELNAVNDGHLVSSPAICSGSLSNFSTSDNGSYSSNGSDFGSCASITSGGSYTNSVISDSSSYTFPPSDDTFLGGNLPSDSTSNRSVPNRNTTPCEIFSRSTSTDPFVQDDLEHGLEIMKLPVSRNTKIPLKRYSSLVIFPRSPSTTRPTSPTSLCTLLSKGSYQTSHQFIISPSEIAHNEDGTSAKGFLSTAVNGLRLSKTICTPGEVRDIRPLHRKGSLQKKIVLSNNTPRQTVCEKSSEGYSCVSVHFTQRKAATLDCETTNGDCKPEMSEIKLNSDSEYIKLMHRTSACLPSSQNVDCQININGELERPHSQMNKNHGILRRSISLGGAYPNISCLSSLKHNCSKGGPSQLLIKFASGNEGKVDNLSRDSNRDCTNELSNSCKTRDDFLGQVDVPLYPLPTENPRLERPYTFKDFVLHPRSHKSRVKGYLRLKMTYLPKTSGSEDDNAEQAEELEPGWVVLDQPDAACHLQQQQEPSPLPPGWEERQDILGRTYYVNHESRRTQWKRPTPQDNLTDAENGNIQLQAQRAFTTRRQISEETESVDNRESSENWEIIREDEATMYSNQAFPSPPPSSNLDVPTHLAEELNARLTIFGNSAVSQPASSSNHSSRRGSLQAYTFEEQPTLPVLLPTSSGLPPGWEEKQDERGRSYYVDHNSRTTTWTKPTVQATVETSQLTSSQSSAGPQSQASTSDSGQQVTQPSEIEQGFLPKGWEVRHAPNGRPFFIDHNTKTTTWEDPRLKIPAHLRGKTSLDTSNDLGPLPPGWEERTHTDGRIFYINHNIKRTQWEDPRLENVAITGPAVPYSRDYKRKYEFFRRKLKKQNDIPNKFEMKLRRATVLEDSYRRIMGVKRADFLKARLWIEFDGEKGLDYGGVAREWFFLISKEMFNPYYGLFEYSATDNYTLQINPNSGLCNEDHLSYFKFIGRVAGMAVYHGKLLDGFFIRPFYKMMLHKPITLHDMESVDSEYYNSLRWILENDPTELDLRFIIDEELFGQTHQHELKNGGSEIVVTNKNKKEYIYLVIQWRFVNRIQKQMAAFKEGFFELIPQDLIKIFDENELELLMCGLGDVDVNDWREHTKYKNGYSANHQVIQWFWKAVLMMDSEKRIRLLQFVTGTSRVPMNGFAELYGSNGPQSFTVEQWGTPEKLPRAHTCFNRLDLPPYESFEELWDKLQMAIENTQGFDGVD
inactive: [1] -0.006 | [2] 0.103 | [3] 0.081 | [4] 0.002 | [5] -0.007

MRPS9 (UniProt P82933)
inactive: [1] -0.001 | [2] 0.008 | [3] -0.025 | [4] 0.034 | [5] 0.025

NOSIP (UniProt Q9Y314)
inactive: [1] 0.056 | [2] 0.043 | [3] 0.179 | [4] -0.043 | [5] 0.016

MT-ND4 (UniProt P03905)
inactive: [1] -0.124 | [2] -0.017 | [3] -0.045 | [4] -0.057 | [5] 0.036

MRPS10 (UniProt P82664)
inactive: [1] -0.019 | [2] -0.102 | [3] 0.065 | [4] 0.132 | [5] 0.025

MRPS18B (UniProt Q9Y676)
inactive: [1] -0.055 | [2] -0.113 | [3] -0.041 | [4] 0.127 | [5] -0.078

OSBPL8 (UniProt Q9BZF1)
inactive: [1] -0.051 | [2] -0.071 | [3] 0.007 | [4] -0.018 | [5] -0.002

NMT2 (UniProt O60551)
inactive: [1] -0.045 | [2] 0.053 | [3] 0.092 | [4] 0.026 | [5] -0.107

NCKAP1 isoform 2 (UniProt Q9Y2A7)
inactive: [1] -0.037 | [2] 0.035 | [3] 0.003 | [4] 0.007 | [5] -0.004

NFE2 (UniProt Q16621)
Chain of UniProt Q16621 (Q16621 whole entry, looked up): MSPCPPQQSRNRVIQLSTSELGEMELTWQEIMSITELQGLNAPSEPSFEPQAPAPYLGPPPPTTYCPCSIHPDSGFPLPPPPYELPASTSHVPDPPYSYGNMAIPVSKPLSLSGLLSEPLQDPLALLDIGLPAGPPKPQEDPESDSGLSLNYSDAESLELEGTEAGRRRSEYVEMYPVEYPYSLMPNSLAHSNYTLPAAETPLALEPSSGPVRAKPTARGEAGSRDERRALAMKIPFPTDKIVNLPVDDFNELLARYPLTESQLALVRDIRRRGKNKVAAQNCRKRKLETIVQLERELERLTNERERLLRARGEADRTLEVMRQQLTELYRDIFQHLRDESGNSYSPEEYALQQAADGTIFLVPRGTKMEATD
inactive: [1] 0.054 | [2] -0.004 | [3] 0.12 | [4] 0.087 | [5] 0.145

OSBP (UniProt P22059)
inactive: [1] 0.015 | [2] 0.084 | [3] 0.076 | [4] -0.002 | [5] 0.031

OXSM (UniProt Q9NWU1)
inactive: [1] 0.072 | [2] -0.007 | [3] 0.045 | [4] -0.007 | [5] 0.036

NAP1L1 (UniProt P55209)
inactive: [1] -0.072 | [2] 0.003 | [3] 0.17 | [4] 0.013 | [5] 0.009

NNMT (UniProt P40261)
Chain of UniProt P40261 (P40261 whole entry, looked up): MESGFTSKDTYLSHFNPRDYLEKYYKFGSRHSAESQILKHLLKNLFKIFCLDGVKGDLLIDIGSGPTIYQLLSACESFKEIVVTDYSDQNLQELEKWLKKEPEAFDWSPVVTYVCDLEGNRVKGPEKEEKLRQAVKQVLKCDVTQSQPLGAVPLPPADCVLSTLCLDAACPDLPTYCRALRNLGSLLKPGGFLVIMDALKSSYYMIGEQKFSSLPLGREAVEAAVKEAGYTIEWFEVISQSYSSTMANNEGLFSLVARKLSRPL
inactive: [1] 0.021 | [2] 0.051 | [3] 0.078 | [4] -0.009 | [5] -0.055

NOP2 isoform 4 (UniProt P46087)
inactive: [1] 0.184 | [2] -0.494 | [3] -0.694 | [4] 0.409 | [5] -0.009

MON2 isoform 5 (UniProt Q7Z3U7)
inactive: [1] -0.023 | [2] 0.016 | [3] 0.109 | [4] -0.025 | [5] -0.073

NISCH (UniProt Q9Y2I1)
inactive: [1] 0.044 | [2] -0.02 | [3] 0.036 | [4] 0.044 | [5] -0.044

NSMCE4A (UniProt Q9NXX6)
inactive: [1] 0.123 | [2] 0.03 | [3] -0.088 | [4] -0.037 | [5] -0.014

PAAF1 (UniProt Q9BRP4)
inactive: [1] -0.012 | [2] 0.043 | [3] 0.076 | [4] -0.014 | [5] 0.008

NASP (UniProt P49321)
inactive: [1] -0.009 | [2] 0.049 | [3] 0.054 | [4] -0.022 | [5] 0.013

NUMA1 (UniProt Q14980)
Chain of UniProt Q14980 (Q14980 whole entry, looked up): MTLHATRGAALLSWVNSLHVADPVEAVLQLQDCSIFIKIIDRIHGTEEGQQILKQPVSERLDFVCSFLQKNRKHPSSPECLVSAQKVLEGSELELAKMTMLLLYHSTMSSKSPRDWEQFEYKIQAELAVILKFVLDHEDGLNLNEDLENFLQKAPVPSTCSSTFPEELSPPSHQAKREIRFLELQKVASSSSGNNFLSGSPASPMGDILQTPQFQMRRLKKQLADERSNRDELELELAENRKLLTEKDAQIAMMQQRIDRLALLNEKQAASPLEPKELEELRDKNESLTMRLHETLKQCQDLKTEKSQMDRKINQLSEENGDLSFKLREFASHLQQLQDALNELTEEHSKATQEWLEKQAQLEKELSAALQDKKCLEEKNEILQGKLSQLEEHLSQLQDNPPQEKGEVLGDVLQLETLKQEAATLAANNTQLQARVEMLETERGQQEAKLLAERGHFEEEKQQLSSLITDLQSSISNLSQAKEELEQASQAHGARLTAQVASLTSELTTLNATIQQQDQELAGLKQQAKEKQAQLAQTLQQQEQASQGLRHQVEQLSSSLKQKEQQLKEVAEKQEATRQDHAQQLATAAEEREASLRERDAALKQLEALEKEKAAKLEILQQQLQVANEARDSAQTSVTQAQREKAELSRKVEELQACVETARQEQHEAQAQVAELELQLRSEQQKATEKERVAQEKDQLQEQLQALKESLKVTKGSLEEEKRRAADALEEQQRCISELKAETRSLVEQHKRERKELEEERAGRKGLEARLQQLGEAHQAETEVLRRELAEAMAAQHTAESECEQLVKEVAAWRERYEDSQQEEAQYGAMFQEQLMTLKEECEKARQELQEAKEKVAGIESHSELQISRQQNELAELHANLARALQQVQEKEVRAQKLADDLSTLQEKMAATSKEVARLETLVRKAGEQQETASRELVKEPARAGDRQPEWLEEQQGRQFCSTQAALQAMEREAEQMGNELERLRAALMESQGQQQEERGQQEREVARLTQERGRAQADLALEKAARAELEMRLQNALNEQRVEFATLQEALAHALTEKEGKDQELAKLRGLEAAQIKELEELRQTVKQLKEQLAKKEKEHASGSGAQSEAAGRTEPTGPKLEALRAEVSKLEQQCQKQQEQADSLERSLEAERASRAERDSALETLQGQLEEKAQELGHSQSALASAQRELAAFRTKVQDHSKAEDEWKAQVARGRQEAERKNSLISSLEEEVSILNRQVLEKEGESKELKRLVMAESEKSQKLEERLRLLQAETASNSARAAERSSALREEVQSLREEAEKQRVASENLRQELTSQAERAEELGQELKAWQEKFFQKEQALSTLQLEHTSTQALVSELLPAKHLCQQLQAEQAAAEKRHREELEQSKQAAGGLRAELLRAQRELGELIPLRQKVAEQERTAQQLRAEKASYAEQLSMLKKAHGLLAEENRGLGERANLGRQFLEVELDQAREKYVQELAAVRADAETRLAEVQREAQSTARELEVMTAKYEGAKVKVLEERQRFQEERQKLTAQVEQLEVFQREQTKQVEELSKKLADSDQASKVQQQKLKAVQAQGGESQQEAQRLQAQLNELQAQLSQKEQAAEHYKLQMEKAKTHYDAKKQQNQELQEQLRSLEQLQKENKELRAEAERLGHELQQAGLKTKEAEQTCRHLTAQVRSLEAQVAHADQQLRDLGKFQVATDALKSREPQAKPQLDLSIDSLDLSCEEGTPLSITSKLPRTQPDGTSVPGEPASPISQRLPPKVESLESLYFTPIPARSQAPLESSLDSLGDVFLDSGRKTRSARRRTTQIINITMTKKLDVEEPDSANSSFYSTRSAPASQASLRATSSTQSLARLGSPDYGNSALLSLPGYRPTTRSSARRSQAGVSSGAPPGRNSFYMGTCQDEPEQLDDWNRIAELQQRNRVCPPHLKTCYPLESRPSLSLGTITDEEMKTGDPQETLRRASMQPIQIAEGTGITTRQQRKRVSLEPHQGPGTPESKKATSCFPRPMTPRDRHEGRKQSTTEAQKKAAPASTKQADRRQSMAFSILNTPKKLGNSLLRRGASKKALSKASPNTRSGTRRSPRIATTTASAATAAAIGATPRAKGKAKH
inactive: [1] 0.027 | [2] -0.05 | [3] -0.009 | [4] 0.022 | [5] 0.014

NRDC isoform 2 (UniProt O43847)
inactive: [1] -0.058 | [2] 0.04 | [3] 0.037 | [4] -0.023 | [5] 0

NARS2 (UniProt Q96I59)
inactive: [1] 0 | [2] 0.057 | [3] 0.059 | [4] 0 | [5] -0.027

NUDT21 (UniProt O43809)
inactive: [1] 0.013 | [2] 0.021 | [3] 0.011 | [4] -0.01 | [5] 0.001

NKAP (UniProt Q8N5F7)
inactive: [1] -0.013 | [2] 0.148 | [3] 0.049 | [4] 0.078 | [5] 0.171

MT-ND1 (UniProt P03886)
inactive: [1] -0.024 | [2] -0.12 | [3] -0.24 | [4] -0.102 | [5] 0.177

NSMCE2 (UniProt Q96MF7)
inactive: [1] 0.074 | [2] 0.031 | [3] 0.075 | [4] 0.004 | [5] -0.017

OPA1 isoform 2 (UniProt O60313)
inactive: [1] -0.054 | [2] 0.028 | [3] 0.021 | [4] -0.03 | [5] -0.037

NDUFA4 (UniProt O00483)
inactive: [1] 0 | [2] 0.005 | [3] 0.014 | [4] -0.031 | [5] 0.046

NRF1 isoform 4 (UniProt Q16656)
inactive: [1] -0.045 | [2] 0.001 | [3] 0.085 | [4] -0.043 | [5] -0.039

NQO1 (UniProt P15559)
inactive: [1] 0.07 | [2] 0.122 | [3] 0.083 | [4] -0.015 | [5] -0.072

MRPS33 (UniProt Q9Y291)
inactive: [1] 0.005 | [2] -0.057 | [3] -0.114 | [4] 0.098 | [5] -0.002

NBN (UniProt O60934)
inactive: [1] 0.002 | [2] 0.032 | [3] 0.036 | [4] -0.004 | [5] -0.001

NCBP2AS2 (UniProt Q69YL0)
inactive: [1] 0.02 | [2] 0.019 | [3] 0.048 | [4] -0.038 | [5] -0.003

OXA1L (UniProt Q15070)
inactive: [1] 0.014 | [2] -0.01 | [3] 0.018 | [4] 0 | [5] 0.009

NUP107 (UniProt P57740)
inactive: [1] -0.02 | [2] -0.043 | [3] 0.051 | [4] 0.052 | [5] 0.025

NME1 isoform 2 (UniProt P15531)
inactive: [1] 0.095 | [2] 0.142 | [3] 0.069 | [4] 0.033 | [5] -0.108

MYH11 isoform 2 (UniProt P35749)
inactive: [1] 0.011 | [2] 0.024 | [3] -0.071 | [4] -0.026 | [5] -0.036

MRPS17 (UniProt Q9Y2R5)
inactive: [1] -0.031 | [2] -0.044 | [3] -0.011 | [4] 0.06 | [5] -0.064

OSTC (UniProt Q9NRP0)
inactive: [1] -0.031 | [2] 0.048 | [3] 0.063 | [4] -0.213 | [5] 0.048

MPP1 (UniProt Q00013)
Chain of UniProt Q00013 (Q00013 whole entry, looked up): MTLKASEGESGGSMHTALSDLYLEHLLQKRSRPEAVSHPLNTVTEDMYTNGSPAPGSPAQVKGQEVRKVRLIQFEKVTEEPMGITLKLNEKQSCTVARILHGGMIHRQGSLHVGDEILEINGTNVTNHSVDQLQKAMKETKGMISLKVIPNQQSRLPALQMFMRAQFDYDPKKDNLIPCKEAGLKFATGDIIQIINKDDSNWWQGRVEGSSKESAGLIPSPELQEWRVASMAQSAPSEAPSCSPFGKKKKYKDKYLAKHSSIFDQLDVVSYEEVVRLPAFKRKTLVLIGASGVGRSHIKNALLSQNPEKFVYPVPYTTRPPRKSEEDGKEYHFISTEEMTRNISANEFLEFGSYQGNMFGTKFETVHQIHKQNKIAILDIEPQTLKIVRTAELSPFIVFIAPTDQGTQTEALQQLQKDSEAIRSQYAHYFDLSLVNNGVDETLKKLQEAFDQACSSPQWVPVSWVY
inactive: [1] -0.055 | [2] -0.06 | [3] 0.051 | [4] -0.024 | [5] 0.013

ORC3 isoform 2 (UniProt Q9UBD5)
inactive: [1] -0.098 | [2] 0.032 | [3] 0.107 | [4] 0.013 | [5] -0.079

MT-ND2 (UniProt P03891)
inactive: [1] 0.023 | [2] 0.123 | [3] -0.118 | [4] -0.03 | [5] -0.003

NSDHL (UniProt Q15738)
inactive: [1] 0.029 | [2] 0.047 | [3] 0.019 | [4] 0 | [5] -0.034

ORC5 (UniProt O43913)
inactive: [1] -0.081 | [2] 0.02 | [3] 0.144 | [4] -0.016 | [5] -0.044

NDUFA7 (UniProt O95182)
Chain of UniProt O95182 (O95182 whole entry, looked up): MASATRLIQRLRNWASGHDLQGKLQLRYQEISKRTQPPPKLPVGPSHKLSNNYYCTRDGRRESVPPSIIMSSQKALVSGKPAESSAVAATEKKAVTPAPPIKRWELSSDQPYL
inactive: [1] 0.007 | [2] 0.002 | [3] 0.007 | [4] 0.008 | [5] 0.034

PAFAH1B2 (UniProt P68402)
inactive: [1] -0.042 | [2] -0.078 | [3] 0.078 | [4] 0.004 | [5] 0.082

NR2C2 isoform 2 (UniProt P49116)
inactive: [1] -0.011 | [2] 0.046 | [3] 0.059 | [4] 0.042 | [5] 0.024

NDUFA9 (UniProt Q16795)
inactive: [1] -0.005 | [2] 0.075 | [3] 0.078 | [4] -0.014 | [5] -0.054

NEMP1 (UniProt O14524)
inactive: [1] 0.015 | [2] -0.003 | [3] 0.036 | [4] 0.048 | [5] -0.018

MRPS15 (UniProt P82914)
inactive: [1] -0.035 | [2] 0.077 | [3] -0.056 | [4] 0.066 | [5] -0.097

NME7 (UniProt Q9Y5B8)
Chain of UniProt Q9Y5B8 (Q9Y5B8 whole entry, looked up): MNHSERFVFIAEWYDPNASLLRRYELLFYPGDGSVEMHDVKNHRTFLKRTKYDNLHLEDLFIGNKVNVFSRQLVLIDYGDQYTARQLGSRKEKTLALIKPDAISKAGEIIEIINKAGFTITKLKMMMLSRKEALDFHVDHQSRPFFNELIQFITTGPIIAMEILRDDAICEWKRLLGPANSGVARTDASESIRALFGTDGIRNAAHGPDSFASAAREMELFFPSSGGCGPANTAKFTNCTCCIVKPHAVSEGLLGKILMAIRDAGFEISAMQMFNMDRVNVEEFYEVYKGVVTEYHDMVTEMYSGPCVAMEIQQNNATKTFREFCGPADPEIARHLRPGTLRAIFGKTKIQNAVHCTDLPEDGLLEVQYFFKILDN
inactive: [1] -0.112 | [2] 0.098 | [3] 0.175 | [4] 0.096 | [5] -0.038
